# According to PubChem BioAssay (NCI):
# Compounds without any hit were thinned out: in the full panel of roughly 83,000, 20% have a hit.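 Cells were grown in 96-well plates and exposed to the test compound at a single concentration for 48 hours; results are reported as percent growth, with values below 10 considered active.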 Unmarked numbers belong to inactive results. Calls of active or inactive are those of the source.
# What was measured:
# Assay in all cases: NCI-60 one-dose screen, 48 h (100 = growth as untreated, 0 = no growth, -100 = all killed)
# Settings in all cases: 10 µM unless noted
# [1] = test system: NCI-H23 lung
# [2] = test system: NCI-H226 lung
# [3] = test system: NCI-H322M lung
# [4] = test system: HOP-62 NSCLC
# [5] = test system: NCI-H460 lung
# [6] = test system: HOP-92 NSCLC
# [7] = test system: NCI-H522 lung
# [8] = test system: A549/ATCC NSCLC
# [9] = test system: 786-0 renal
# [10] = test system: COLO 205 colon
# [11] = test system: DU-145 prostate
# [12] = test system: MALME-3M melanoma
# [13] = test system: MDA-MB-231 breast
# [14] = test system: RXF 393 renal
# [15] = test system: SF-268 CNS
# [16] = test system: SF-539 CNS
# [17] = test system: M14 melanoma
# [18] = test system: K-562 leukemia
# [19] = test system: SF-295 CNS
# [20] = test system: UACC-257 melanoma
Compound,growth [1],growth [2],growth [3],growth [4],growth [5],growth [6],growth [7],growth [8],growth [9],growth [10],growth [11],growth [12],growth [13],growth [14],growth [15],growth [16],growth [17],growth [18],growth [19],growth [20]
COC(=O)C(N)CSC(c1ccccc1)(c1ccccc1)c1ccccc1 (configuration not stated),45.5%,77.6%,9.37% (active),44.6%,8.85% (active),55.1%,-43.6% (active),31.3%,53.7%,1.18% (active),-24.3% (active),31.8%,3.44% (active),1.07% (active),28.4%,-11.7% (active),-6.93% (active),–,–,–
CC(=O)O[C@H]1CC[C@@]2(C)C(=CC[C@@H]3[C@@H]2CC[C@]2(C)C(=O)N(O)C(=O)C[C@@H]32)C1,68%,107%,91.9%,68.5%,60.8%,93%,75.5%,86.9%,81.1%,112%,86.9%,–,97.9%,74%,91.7%,105%,96.4%,49.9%,98.9%,106%
C/C(=N\Nc1ccc2ccccc2n1)c1ccccn1,23.3%,0.47% (active),-12% (active),5.02% (active),0.889% (active),-10.9% (active),-16.4% (active),4.55% (active),6.89% (active),0.767% (active),13.1%,–,-5.17% (active),9.99% (active),-3.84% (active),-44.2% (active),–,2.37% (active),–,-22.6% (active)
O=C(N/N=C\c1ccccc1O)C1CC1,116%,104%,88.8%,105%,115%,90.8%,98.1%,102%,105%,109%,108%,–,103%,112%,98.7%,110%,109%,113%,110%,94.7%
Cc1ccc2c(c1)c(-c1nc(-c3c[nH]c4ncccc34)cs1)cn2C,71.9%,88.9%,73.1%,105%,56.8%,83.8%,70.5%,87.8%,83%,112%,115%,–,75.7%,97.4%,128%,92%,101%,81%,101%,115%
N#CCCCCCn1c2ccccc2c2c3[nH]c(=O)[nH]c(=O)c3c3c4ccccc4n(CCCCCC#N)c3c21,55.6%,65.8%,42.5%,15.8%,34.9%,19.2%,44.9%,73.7%,0.172% (active),71.6%,54.7%,33.7%,-7.94% (active),41.4%,19.6%,-0.187% (active),66.8%,–,43.7%,–
CCOC(=O)c1ccc2c(c1)[n+](=O)c(C(=O)C1CCCS1)c(C(F)(F)F)n2[O-] (configuration not stated),-87% (active),-54.9% (active),-87.6% (active),-90.6% (active),-73.7% (active),-83.6% (active),-83.3% (active),-94.9% (active),-92.3% (active),-84.8% (active),-96.5% (active),–,-76.8% (active),-92.3% (active),-89.6% (active),-83.8% (active),-96.6% (active),-52.6% (active),-88% (active),-90.4% (active)
Cn1cc(-c2nc(-c3cn(C)c4ncccc34)cs2)c2cc(F)ccc21,43.3%,68.8%,57%,53.7%,15.8%,72.4%,-0.482% (active),38.1%,45.9%,31.3%,57.4%,–,47.1%,30.8%,52.2%,26.6%,17.2%,16%,16.3%,61.7%
C#CCC(C)(O)/C=C/C1=C(C)CCCC1(C)C (configuration not stated),94.5%,85.4%,99.4%,96.9%,103%,84%,75.5%,69.8%,92.6%,113%,103%,90%,99.3%,100%,95.6%,102%,89.4%,–,95.4%,76.4%
C=C(C)[C@@H]1CC[C@]2(/C=N/Nc3ccncc3)CC[C@]3(C)[C@H](CC[C@@H]4[C@@]5(C)CCCNC(C)(C)[C@@H]5CC[C@]43C)[C@@H]12,85.9%,87.7%,102%,94.7%,86.6%,55.6%,94.8%,–,99.8%,42.2%,95.7%,80.3%,101%,96.3%,97.2%,88.7%,79.4%,7.55% (active),99.1%,94.7%
CC(=O)OC[C@]12CC[C@@H](/C(C)=N/O)[C@@H]1[C@H]1CC[C@@H]3[C@@]4(C)CCCNC(C)(C)[C@@H]4CC[C@@]3(C)[C@]1(C)CC2,86.2%,88.5%,90.7%,85.2%,84.5%,66.9%,83.8%,–,73.5%,75.8%,77.3%,89.2%,82.7%,71.2%,62.8%,79.5%,78.1%,41.3%,84.5%,81.4%
Cc1ccc(N(CC(=O)Nc2ccc(S(=O)(=O)NC3CCN(C)CC3)cc2)S(=O)(=O)c2ccc(Cl)cc2)cc1,90.7%,87.7%,88.9%,96.2%,8.12% (active),69.6%,90.4%,–,87.4%,-47.6% (active),71.9%,-47.5% (active),53.6%,36.4%,68.7%,85.4%,63%,19.5%,101%,–
Cc1cc(N(CCNc2ccnc3cc(Cl)ccc23)Cc2ccco2)nc(Cl)n1,14.2%,-62.3% (active),12.6%,-48.2% (active),-59.8% (active),-76.9% (active),-8.16% (active),–,-92.8% (active),-53.5% (active),19.6%,-64.6% (active),-75.4% (active),-79.8% (active),30.9%,-80.8% (active),-64.9% (active),-54.5% (active),-75% (active),-29.2% (active)
COc1ccc(-c2n/c(=C\c3c(O)[nH]c4ccc(OC)cc34)cc3c2=Nc2ccccc2-3)cc1,-7.74% (active),89.2%,97.8%,83.4%,-32.2% (active),72.1%,76%,19.3%,-82.3% (active),88.9%,-2.21% (active),–,39%,–,-33.3% (active),-48% (active),-40.5% (active),-32.8% (active),–,83.6%
CC(=O)OC(C)COc1ccc(-c2ccccc2)cc1 (configuration not stated),107%,106%,121%,102%,105%,89.9%,84.4%,–,93.4%,104%,101%,118%,103%,104%,96.1%,101%,92.1%,97.9%,97.5%,74.3%
